Measured values reported in PubChem BioAssay (NCI).
About 83,000 compounds went through this panel and 20% of them were active in at least one assay; those are over-represented in the sample as a whole.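 Activity criterion: percent growth below 10, measured after cells in 96-well plates were exposed to a single compound concentration for 48 hours.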 Active and inactive are the calls of the source.

Legend:
Assay in all cases: NCI-60 one-dose screen, 48 h (100 = growth as untreated, 0 = no growth, -100 = all killed)
[1] = test system: HCT-15 colon
[2] = test system: HT29 colon
[3] = test system: SNB-75 CNS
[4] = test system: SNB-19 CNS
[5] = test system: U251 CNS; conditions: 10 µM unless noted
[6] = test system: PC-3 prostate
[7] = test system: SK-MEL-5 melanoma
[8] = test system: UACC-62 melanoma; conditions: 10 µM unless noted
[9] = test system: LOX IMVI melanoma
[10] = test system: SK-MEL-28 melanoma
[11] = test system: EKVX NSCLC; conditions: 10 µM unless noted
[12] = test system: SN12C renal
[13] = test system: UO-31 renal
[14] = test system: TK-10 renal
[15] = test system: ACHN renal
[16] = test system: CAKI-1 renal
[17] = test system: A498 renal
[18] = test system: CCRF-CEM leukemia; conditions: 10 µM unless noted
[19] = test system: MOLT-4 leukemia
[20] = test system: SK-MEL-2 melanoma; conditions: 10 µM unless noted

Measured: growth

Cc1ccc(N=C=C(c2ccccc2)c2ccccc2)cc1
inactive: [1]; 10 µM unless noted 67.6% | [2]; 10 µM unless noted 97.6% | [3]; 10 µM unless noted 78.1% | [4]; 10 µM unless noted 85.2% | [5] 81.5% | [6]; 10 µM unless noted 66.9% | [7]; 10 µM unless noted 89.3% | [8] 84.6% | [10]; 10 µM unless noted 106% | [11] 90.6% | [12]; 10 µM unless noted 79.2% | [13]; 10 µM unless noted 80.3% | [14]; 10 µM unless noted 112% | [15]; 10 µM unless noted 102% | [16]; 10 µM unless noted 81.6% | [17]; 10 µM unless noted 126%
active: [9]; 10 µM unless noted 5.05% | [18] 1.63% | [19]; 10 µM unless noted -1.03%

Cc1ccc2nc(C[n+]3ccc4ccccc4c3)ccc2c1
active: [7]; 10 µM unless noted -31.1%
inactive: [1]; 10 µM unless noted 99% | [2]; 10 µM unless noted 37.3% | [3]; 10 µM unless noted 58.9% | [4]; 10 µM unless noted 46.5% | [5] 42.1% | [6]; 10 µM unless noted 38.5% | [8] 69.8% | [9]; 10 µM unless noted 68.4% | [10]; 10 µM unless noted 63.5% | [20] 78.8% | [11] 72.2% | [12]; 10 µM unless noted 39.3% | [13]; 10 µM unless noted 85.7% | [14]; 10 µM unless noted 95% | [15]; 10 µM unless noted 101% | [16]; 10 µM unless noted 98.3% | [18] 52.6% | [19]; 10 µM unless noted 71.9%

O=C(Nc1cccc(Br)c1)Oc1cccc2cccnc12
active: [1]; 100 µM 5.53% | [7]; 100 µM 2.15% | [9]; 100 µM -3.16% | [11] -17.3% [100 µM] | [12]; 100 µM -26.1% | [19]; 100 µM -0.787%
inactive: [1]; 10 µM 94.1% | [2]; 10 µM 92.1% | [2]; 100 µM 57.8% | [3]; 10 µM 83.4% | [3]; 100 µM 41.6% | [5] 21.1% [100 µM] | [6]; 10 µM 92.9% | [6]; 100 µM 11.7% | [7]; 10 µM 101% | [9]; 10 µM 102% | [12]; 10 µM 99.4% | [13]; 10 µM 98.6% | [13]; 100 µM 26% | [14]; 10 µM 118% | [14]; 100 µM 112% | [15]; 10 µM 103% | [15]; 100 µM 15.4% | [16]; 10 µM 94.4% | [16]; 100 µM 67.9% | [18] 14.4% [100 µM] | [19]; 10 µM 115%

Cc1ccc(C(=Nc2ccccc2)N=P(c2ccccc2)(c2ccccc2)c2ccccc2)cc1
inactive: [3]; 10 µM unless noted 15.6%
active: [1]; 10 µM unless noted 2.78% | [2]; 10 µM unless noted 2.74% | [4]; 10 µM unless noted -15.8% | [5] -7.18% | [6]; 10 µM unless noted -31.5% | [7]; 10 µM unless noted -96.6% | [8] -78.5% | [9]; 10 µM unless noted -82.9% | [10]; 10 µM unless noted -48.6% | [20] -51.8% | [11] -16.8% | [12]; 10 µM unless noted -10.1% | [13]; 10 µM unless noted -79.6% | [14]; 10 µM unless noted -23.4% | [15]; 10 µM unless noted 2.97% | [16]; 10 µM unless noted -32.1% | [18] -30.2% | [19]; 10 µM unless noted 1.64%

CN(C)C(=O)c1ccc(SC(=S)NCc2ccccc2)cc1
active: [1]; 100 µM -35.1% | [2]; 100 µM -62% | [3]; 100 µM 1.41% | [4]; 100 µM -0.973% | [7]; 100 µM -53.1% | [10]; 100 µM -34.8% | [12]; 100 µM -15.4% | [13]; 100 µM -67.4% | [14]; 10 µM unless noted -4.78% [100 µM] | [15]; 100 µM -56.9% | [18] 0.435% [100 µM] | [19]; 100 µM 3.1%
inactive: [1]; 10 µM 92.2% | [2]; 10 µM 107% | [3]; 10 µM 110% | [4]; 10 µM 109% | [5] 16.7% [100 µM] | [6]; 10 µM 97.1% | [6]; 100 µM 17.6% | [7]; 10 µM 102% | [9]; 10 µM unless noted 87.5% | [10]; 10 µM 106% | [11] 69.5% [100 µM] | [12]; 10 µM 103% | [13]; 10 µM 93.2% | [15]; 10 µM 103% | [16]; 10 µM 102% | [16]; 100 µM 11.2% | [17]; 10 µM 114% | [17]; 100 µM 96.1% | [19]; 10 µM 111%
